Tau fluor counter: Counterscreen qHTS for Inhibitors of Tau Fibril Formation, Fluorescence Polarization. tau K18 P301L Alexa594 fluorescence, heparin fibrillization. Potency, µM (highest dose often 57.7 µM), for the others: at the highest dose activity change, negative = decrease. hit rate 0.93% among 280,000. AID 1463, 2008; note: potency is the fitted concentration of half-maximal effect; % is set by controls: 0 for no effect and ±100 for the full control effect; nearly all actives have a fitted effect of over 55% in size
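Human K18 P301L tau (15 uM unlabeled plus 0.24 uM Alexa 594-labeled, final) in 100 mM sodium acetate pH 7 was mixed with compound and 20 uM heparin and incubated 6 hr at 37 C.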
CBFb RUNX1 block: qHTS Assay for Compounds Blocking the Interaction Between CBF-beta and RUNX1 for the Treatment of Acute Myeloid Leukemia; 230,000 tested, under 10 active; AlphaScreen CBFb-His/RUNX1-biotin binding, biochemical; Potency, µM (series often up to 59.8 µM), inactives show at the highest dose activity, negative = inhibition, usual class: inhibitors; AID 1477, 2009; Runt-related transcription factor 1 (Homo sapiens) + Core-binding factor subunit beta …; note: % of control where 0% means no effect
Target sequence (Q01196 whole entry, looked up): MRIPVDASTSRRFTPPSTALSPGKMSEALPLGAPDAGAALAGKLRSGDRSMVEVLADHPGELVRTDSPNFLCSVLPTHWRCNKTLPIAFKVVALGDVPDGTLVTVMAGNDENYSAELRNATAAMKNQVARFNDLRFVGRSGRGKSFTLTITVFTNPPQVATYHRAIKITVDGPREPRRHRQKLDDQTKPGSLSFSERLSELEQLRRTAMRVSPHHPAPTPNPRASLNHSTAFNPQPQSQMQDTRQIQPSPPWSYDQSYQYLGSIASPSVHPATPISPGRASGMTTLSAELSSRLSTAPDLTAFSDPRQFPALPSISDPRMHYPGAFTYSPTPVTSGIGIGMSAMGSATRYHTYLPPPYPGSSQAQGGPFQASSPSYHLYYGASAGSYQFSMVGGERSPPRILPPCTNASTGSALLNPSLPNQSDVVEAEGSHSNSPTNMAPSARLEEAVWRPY
Target sequence (Q13951 whole entry, looked up): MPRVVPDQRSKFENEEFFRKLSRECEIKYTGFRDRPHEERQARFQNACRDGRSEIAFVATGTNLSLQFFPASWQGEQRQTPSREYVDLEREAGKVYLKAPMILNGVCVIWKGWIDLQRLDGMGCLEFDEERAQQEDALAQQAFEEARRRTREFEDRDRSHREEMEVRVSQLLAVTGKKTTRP
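Inhibition was taken as any reduction in AlphaScreen signal from the CBF-beta–RUNX1 pair (His and biotin tags, 30 nM each), measured after compound (15 min) and bead (90 min) incubations at room temperature.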
Tau FP inhib: qHTS for Inhibitors of Tau Fibril Formation, Fluorescence Polarization; hit rate 0.39% among 280,000; K18 P301L tau heparin fibrillization, Alexa594 FP, 6 h; Potency, µM (titrated, usually from 57.7 µM), inactives show top-dose activity, negative = inhibition, actives largely listed as inhibitors; AID 1468, 2008; note: potency is the fitted concentration of half-maximal effect; % is set by controls: 0 for no effect and ±100 for the full control effect; nearly all actives have a fitted effect of over 55% in size
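Heparin (20 uM) drove fibril formation of recombinant tau K18 P301L, 15 uM unlabeled with 0.24 uM Alexa 594 label, for 6 hr at 37 C in 100 mM sodium acetate pH 7. Fluorescence polarization (555/632 nm) read 1 hr after 30 uM ThT.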
Lamin A splicing: qHTS Assay for Modulators of Lamin A Splicing. HeLa LMNA splicing GFP/RFP minigene ratio, 48 h. Potency, µM (doses to about 46.1 µM), inactives show top-dose ratio change, negative = inhibition, actives largely listed as inhibitors. hit rate 0.01% among 200,000. AID 1487, 2009; active = well fitted inhibition curve with a large enough effect in the signal ratio, with a control signal flat, not every such curve was filed as active; inconclusive = small, poorly fitted or top-dose-only effect, or effect the other way, or a change in a side signal; the % refers to the signal ratio; note: potency is the fitted concentration of half-maximal effect; % is set by controls: 0 for no effect and ±100 for the full control effect
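Read-out is the ratio of GFP to DsRed2 object intensity, acquired by 488 nm laser-scanning cytometry on HeLa lamin A-EGFP minigene reporter cells. Compound incubation 48 hrs at 37 °C in Opti-MEM with 2% FBS; DMSO 0.5% final.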
Tau fibril ThT: qHTS for Inhibitors of Tau Fibril Formation, Thioflavin T Binding; Microtubule-associated protein tau (Homo sapiens), P10636; recombinant tau K18 P301L, heparin-induced fibrillization, ThT fluorescence; hit rate 2.1% among 270,000; Potency, µM (doses to about 57.4 µM), inactives show at the top dose activity, negative = inhibition, actives largely listed as inhibitors; note: potency is the fitted concentration of half-maximal effect; % is set by controls: 0 for no effect and ±100 for the full control effect; nearly all actives have a fitted effect of over 55% in size
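Fibril formation assay: tau K18 P301L at 15 uM with trace Alexa 594 label, heparin inducer 20 uM, pH 7 sodium acetate buffer, 37 C for 6 hr; endpoint ThT signal.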
JMJD2E inh: qHTS Assay for Inhibitors of Human Jumonji Domain Containing 2E (JMJD2E); JMJD2E catalytic domain, FDH-coupled NADH fluorescence (FDH is formaldehyde dehydrogenase); Potency, µM (series often up to 57.1 µM), without a hit: top-dose activity change, negative = inhibition, hits mostly inhibitors; hit rate 1.6% among 230,000; active = well fitted inhibition curve with a large enough effect, not every such curve was filed as active; inconclusive = small, poorly fitted or top-dose-only effect, or another doubt; inactive = no such curve, though single readings can be large or run the other way;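 note: potency is the fitted concentration of half-maximal effect; 0% = wells with enzyme and -100% = buffer wells without enzyme; nearly all actives have a fitted effect of over 50% in size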
Numbers without * were called inactive; ? = inconclusive; . = no result given; [ ] = dose if it differs, or a comment. This is a sample that favours compounds with a hit; in the whole collection about 3.2% have one here. Unless noted, calls come from the whole dose curve; as a rule, active = well fitted curve in the direction sought with a large enough effect; inconclusive = small, poorly fitted or top-dose-only effect, or another doubt; inactive = no such curve, though single readings can be large; an effect the other way counts as inactive or inconclusive.

SMILES | Tau fluor counter | CBFb RUNX1 block | Tau FP inhib | Lamin A splicing | Tau fibril ThT | JMJD2E inh
CCn1c(C)[n+](CC)c2ccc(S(=O)(=O)NC)cc21 | 4% | 13% | 0% | . | 1% | 7.9µM*
Oc1ccc2c3c1O[C@H]1c4[nH]c5c(c4C[C@@]4(O)[C@@H](C2)N(CC2CC2)CC[C@]314)C[C@]1(O)[C@H]2Cc3ccc(O)c4c3[C@@]1(CCN2CC1CC1)[C@@H]5O4 | -12% | 2%[21.7 µM] | -5% | . | ? | ?
Cc1cccc(OCC(=O)Nc2cc(-c3ccccc3F)nn2-c2ccccc2)c1 | -1% | . | ? | ? | -2% | .
CC1=NN(c2ccccc2)C(=O)C1=C(C)C | ? | -11% | -9% | . | 11µM* | -7%
COc1ccc(CN2CCc3nc(N4CCN(c5ccc(F)cc5)CC4)ncc3C2)c(OC)c1OC | -17% | . | -1% | ? | ? | .
NNC(N)=S | . | 4%[21.7 µM] | . | . | . | .
c1ccc2c(c1)CCNC2 | . | -8%[21.7 µM] | . | . | . | .
CC(C)[C@@]1(NC(=O)[C@@H]2C=C3c4cccc5[nH]cc(c45)C[C@H]3N(C)C2)O[C@@]2(O)[C@@H]3CCCN3C(=O)[C@H](Cc3ccccc3)N2C1=O | ? | ? | ? | -9% | 13µM* | ?
COc1ccc(C(O)P(=O)(OC2CCCCC2)c2ccc(N(C)C)cc2)cc1OC (stereo not given) | -3% | 1% | ? | -5% | -9% | -10%
CCc1c(C(=O)OC)ncc2[nH]c3cc(OC)c(OC)cc3c12 | 16µM*[quencher] | -8% | 6% | ? | ? | ?
CC(C)=CCCC(C)C1CC[C@@]2(C)C3=C(CC[C@@]12C)C1(C)CCC(O)C(C)(C)C1CC3 (stereo not given in full) | -12% | . | -7% | ? | ? | -9%
CC/C=C\C/C=C\C/C=C\C/C=C\C/C=C\CCCC(=O)NCCc1ccc(O)c(O)c1 | ? | 7% | 0% | . | -14% | 2%
Cc1cccc(N(C)S(=O)(=O)c2cc(-c3cnc(C4CC4)o3)ccc2C)c1 | -6% | . | 7% | ? | ? | .
C[S@@](=O)CCCCN=C=S | . | 14% | . | . | . | .
CS(=O)(=O)c1ncc(Cl)c(C(=O)Nc2c(C(=O)Nc3ccccc3)oc3ccccc23)n1 | -28% | . | -7% | . | 8.9µM* | .
CC(CCC(=O)O)C1CCC2C3CC[C@H]4CC(O)CC[C@@]4(C)C3CC[C@@]12C (stereo not given in full) | -3% | 23% | 6% | . | -17% | 4%
CC(=NCCc1c[nH]c2ccccc12)c1c(O)n(Cc2ccccc2)c(=O)[nH]c1=O | -26% | -1% | -2% | . | -18% | -17%
Cc1cc(C)n(-c2ccc(NN=C(C#N)C#N)cc2)n1 | ? | ? | 8% | . | 5µM* | -22%
COc1cc2c(cc1OC)-c1c(OC)c(OC)cc3c1C(C2)N(C)CC3 (stereo not given) | -19% | -9% | 4% | -3% | ? | ?
CCC(=O)OC1CCC2C3CCc4cc(O)ccc4C3CC[C@]12C (stereo not given in full) | ? | 10% | ? | . | ? | -17%
CCC(=O)Oc1ccc2c(c1)CCC1C2CC[C@]2(C)C(OC(=O)CC)CCC12 (stereo not given in full) | -18% | 8% | 9% | . | ? | .
c1ccc(N2CCN(c3ncnc4c3nc3n4CCCCC3)CC2)cc1 | -15% | . | 10% | -6%[46 µM] | ? | .
COc1ccc2c(c1)CC1(CN2C)C(=O)NC(=O)N(CCc2ccccc2)C1=O (stereo not given) | -20% | -14% | ? | -1% | ? | -12%
CN1Cc2ccccc2[C@@H]2c3cccc4[nH]cc(c34)C[C@H]21 | ? | ? | ? | . | 11µM* | 10µM*
COc1ccc(Cn2c(N)c(C(=O)NCc3ccco3)c3nc4ccccc4nc32)cc1 | ? | 17% | -6% | ? | 20µM* | ?
SMILES | Tau fluor counter | CBFb RUNX1 block | Tau FP inhib | Lamin A splicing | Tau fibril ThT | JMJD2E inh
O=C(O)CCCCC1SCC2NC(=O)NC21 (stereo not given) | -3% | 1.8µM* | 4% | ? | 0% | -2%
COc1ccc(-n2c(-c3ccc(C)cc3)nc3ccccc3c2=O)cc1 | -6% | -3% | 5% | . | -9% | -5%
O=C(N/N=C/c1c(O)n(CCc2ccccc2)c(=O)[nH]c1=O)c1ccccc1O | 12%[0.0958 µM] | -23% | 9%[0.0958 µM] | . | . | 28µM*
CS(=O)c1ccc(-c2nc(-c3ccc(F)cc3)c(-c3ccncc3)[nH]2)cc1 (stereo not given) | -1% | -1% | -8% | . | 6% | ?
CCn1c(O)c(/C=N/NC(=O)c2ccccc2)c(=O)[nH]c1=S | -21% | -6% | 0% | . | . | 32µM*
Cn1c(O)c(/C=C2\N=c3ccccc3=C2CCNC(=S)NC2CC2)c(=O)n(C)c1=O | -19% | -16% | ? | . | 11µM* | ?
CN(C)C1C(=O)C(C(N)=O)C(=O)C2(O)C(=O)C3C(=O)c4c(O)cccc4C(C)(O)C3C(O)C12 (stereo not given) | ? | 3% | 20µM* | . | 4.5µM* | .
O=[N+]([O-])c1ccc(-c2ccc(C=Nc3cccc4ccccc34)o2)cc1 | -27% | -29% | -4% | 4% | 16µM* | ?
CC(C)N(Cc1ccccc1)C(=O)CCS(=O)(=O)c1ccc2c(c1)oc(=O)n2C | -16% | . | -5% | -11%[46 µM] | ? | .
C/C(O)=C1\C(=O)[C@@H]2[C@H]3c4c[nH]c5cccc(c45)C[C@H]3C(C)(C)N2C1=O | -18% | -21% | -2% | . | ? | .
NCCc1cc(O)c(O)cc1O | 10µM*[quencher] | . | 25µM* | . | 7.1µM* | 6.3µM*
CC1=C[C@@H]2c3cccc4[nH]cc(c34)C[C@H]2N(C)C1 | ? | -12% | -14% | . | 16µM* | .
CCCc1cc2c(n1Cc1ccco1)C(C)C1CN(C(=O)c3ccccc3)C(C)(C(=O)OC)C21 (stereo not given) | -12% | 14% | ? | . | 22µM* | ?
CC(CO)(CO)N=Cc1c(O)n(-c2cccc3ccccc23)c(=O)[nH]c1=O | -5% | 1% | 1% | -1% | -1% | -2%
C[C@H]1CC[C@]2(OC1)O[C@@H]1C[C@@H]3[C@@H]4CC[C@H]5C[C@@H](O)CC[C@]5(C)[C@@H]4CC(=O)[C@@]3(C)[C@H]1[C@@H]2C | . | -12%[21.7 µM] | . | ? | . | -10%[25.5 µM]
O=C1NC(=O)C(=Cc2ccc(N3CCN(C(=O)c4ccccc4)CC3)c([N+](=O)[O-])c2)C(=O)N1 | -15% | -9% | -13% | . | 11µM* | 22µM*
CCC(C)N1C(=O)NC(=O)C2(Cc3c(ccc4ccccc34)N(C)C2)C1=O (stereo not given) | ? | -14% | ? | -6% | 16µM* | -27%

High-throughput results: PubChem BioAssay, National Center for Advancing Translational Sciences (NCATS)
